USP2a inh: blocks human ubiquitin-specific protease USP2a; O75604; Potency, µM (doses to about 38.3 µM), inactives show top-dose activity change, negative = inhibition, usual class: inhibitors; USP2 core, Ub-CHOP2 coupled fluorogenic reporter, 485/531; actives 0.01% (n = 330,000);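 further: potency means the concentration at half of the fitted maximal effect; plate controls were DMSO wells for no effect and full inhibition by NEM control for full effect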
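USP2 core (10nM final) preincubated 30min RT with compound in 20mM Tris-HCl pH 8.0, 2mM CaCl2, 2mM beta-mercaptoethanol, 0.05% CHAPS; 25nM Ub-CHOP2 plus 25nM reporter substrate added, fluorescence (Ex485/Em531) read after 60min.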
PLK1 PBD inh: inhibitors of human PLK1 polo-box domain binding | P53350 | Plk1 PBD binding of FITC phosphopeptide, fluorescence polarization | Potency, µM, inactives show max response, negative = inhibition, usual class: inhibitors | actives 2.8% (n = 360,000); further: potency means the concentration at half of the fitted maximal effect; series mostly up to about 57 µM; nearly all actives have a fitted effect of over 65% in size
WRN helicase inh: blocks human WRN helicase. Q14191. WRN helicase unwinding, fluorescent forked duplex, kinetic. Potency, µM (titrated, usually from 114 µM), for inactives: top-dose activity change, negative = inhibition, actives largely listed as inhibitors. actives 0.46% (n = 360,000). AID 651768; further: potency means the concentration at half of the fitted maximal effect; nearly all actives have a fitted effect of over 55% in size
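Screening of the MLSMR collection measured strand separation of a quenched forked DNA duplex (100 nM) by 20 nM WRN with 2 mM ATP, all final. Compounds were preincubated with enzyme 15 min at room temperature.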
USP1-UAF1 inh: inhibitors of human USP1/UAF1 deubiquitinase; O94782; recombinant USP1/UAF1, Ub-Rhodamine cleavage fluorescence; Potency, µM (series often up to 57.1 µM), for the others: at the top dose activity change, negative = inhibition, most hits filed as inhibitors; actives 0.23% (n = 390,000); AID 743255; further: potency means the concentration at half of the fitted maximal effect; nearly all actives have a fitted effect of over 60% in size
Target sequence (O94782 whole entry, looked up): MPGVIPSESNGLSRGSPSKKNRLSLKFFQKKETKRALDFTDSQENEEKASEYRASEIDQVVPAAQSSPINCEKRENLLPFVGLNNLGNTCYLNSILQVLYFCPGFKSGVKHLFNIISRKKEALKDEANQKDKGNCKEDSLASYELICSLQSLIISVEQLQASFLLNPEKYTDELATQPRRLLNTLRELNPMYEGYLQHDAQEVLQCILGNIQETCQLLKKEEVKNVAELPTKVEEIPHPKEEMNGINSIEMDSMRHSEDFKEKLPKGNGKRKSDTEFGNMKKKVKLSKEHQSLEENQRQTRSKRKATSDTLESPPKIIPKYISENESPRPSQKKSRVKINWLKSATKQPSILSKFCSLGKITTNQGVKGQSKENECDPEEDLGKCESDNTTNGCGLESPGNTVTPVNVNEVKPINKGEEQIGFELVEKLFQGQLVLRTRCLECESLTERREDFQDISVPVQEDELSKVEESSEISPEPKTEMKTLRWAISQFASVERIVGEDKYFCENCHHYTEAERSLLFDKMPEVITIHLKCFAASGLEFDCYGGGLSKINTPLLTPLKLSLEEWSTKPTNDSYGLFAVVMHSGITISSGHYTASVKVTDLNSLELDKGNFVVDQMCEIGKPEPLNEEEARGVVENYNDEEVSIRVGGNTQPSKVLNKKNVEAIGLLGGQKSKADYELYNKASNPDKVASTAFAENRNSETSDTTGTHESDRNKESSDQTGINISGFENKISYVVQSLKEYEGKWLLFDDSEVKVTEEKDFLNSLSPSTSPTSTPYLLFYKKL
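USP1/UAF1 complex (1 nM) preincubated 15 min at room temperature with compound, then Ub-Rho substrate (150 nM final) added. Kinetic fluorescence at 480/540 nm over 6 reads at 60 s intervals; 50 mM HEPES pH 7.8, 0.5 mM EDTA, 0.1 mg/ml BSA, 1 mM TCEP, 0.01% Tween-20.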
PI5P4Ka inh: inhibitors of human PI5P4K alpha; AID 652105; actives 1.2% (n = 330,000); P48426; PI5P4Kalpha enzyme, ADP-Glo luminescence, 60 min; active compounds read low; max response, %; active means max response of -50% or lower; inconclusive means between -30% and -50%; inactive means -30% or higher; further: value at the top dose of about 77 µM
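Controls without substrate or without enzyme flank wells where PI5P4Kalpha converts substrate using 5 microM ATP (final). Incubation lasts 60 minutes at room temperature; ADP formed is read by ADP-Glo luminescence.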
* marks the source's active call; other numbers are inactive results; i = inactive; ? = inconclusive; . = not tested or not shown; ! = not confirmed by another sample; [ ] = another dose, or the depositor's remark. Sampled rows, rich in hits. Any-hit rate of the full collection: about 3.3%. Unless noted, the call rests on the fitted dose curve; in most records, active means well fitted curve in the direction sought with a large enough effect; inconclusive means small, poorly fitted or top-dose-only effect, or another doubt; inactive means no such curve, though single readings can be large; an effect the other way counts as inactive or inconclusive. Unless noted, on the % scale 0 is the no-effect control and ±100 the full control effect.

SMILES | USP2a inh | PLK1 PBD inh | WRN helicase inh | USP1-UAF1 inh | PI5P4Ka inh
CCOc1ccc(NC(=O)CCS(=O)(=O)c2cc3c4c(c2)CCN4C(=O)CC3)cc1 | . | . | . | -25% | .
Cc1c(C(=O)Nc2ccc(-c3nc4cc(Cl)ccc4o3)cc2)oc2ccccc12 | . | . | . | -22% | .
CCC(=O)NC(=S)Nc1ccccc1OC | 0% | 24µM* | 1% | -19% | -19
CCCCn1c(N)c(N(CC(C)C)C(=O)c2cc(-c3ccc(OC)cc3)nc3ccccc23)c(=O)[nH]c1=O | . | 2% | 7% | -20% | -4
Nc1n[nH]c(=S)n1-c1ccc(Cl)cc1 | 6% | 12µM* | 4% | -6% | -54*
CCN1CCN(C(=O)C(C)Nc2ccc(OC)cc2OC)CC1 (centres undefined) | 12% | 10% | 7%[57.1 µM] | -26% | 0
COc1cccc(Cn2c(=O)n(Cc3ccco3)c(=O)c3oc4ccccc4c32)c1 | . | . | . | -8% | .
CCOC(=O)CSc1nc2sc3c(c2c(=O)n1Cc1ccccc1)CC(C(C)C)OC3 (centres undefined) | . | . | . | -10% | .
Fc1ccc(-c2n[nH]c(=S)n2Cc2ccccc2)cc1 | 2% | -9% | -2% | -11% | -3
O=C(O)CCSc1ccccn1 | 2% | 13µM* | -4% | -8% | -5
S=C(Nc1ccccn1)c1ccccn1 | -8% | 27µM* | ? | -12% | -95*
CN(C)c1ccc(-c2nc3ccccc3n2C)cc1 | 1% | 27µM* | -11%[57.1 µM] | -22% | .
CCOC(=O)c1cc(-c2ccccc2)n(-c2cccc(C(=O)N(CC)c3ccccc3)c2)c1C | . | . | . | -34% | .
C/C(=N\NC(=O)c1cccc(N/N=C(\C)c2ccccc2)c1)c1ccccc1 | 2% | -11% | -2% | -21% | -27
CC(Oc1cccc(Cl)c1)C(=O)Nc1nc(-c2ccccn2)cs1 (centres undefined) | -4% | 19µM* | -9% | -25% | -17
CCCN(C(=O)c1noc2c1COc1ccc(C)cc1-2)c1ccc(Cl)c(Cl)c1 | . | . | . | -15% | .
N#CCCN(C(=O)c1ccc2c(=O)n3c(nc2c1)CCCCC3)c1ccccc1 | 3% | 24µM* | -1% | -23% | -17
CC(C)(C)NC(=O)C[C@H]1C[C@H](C(=O)N2CCCCC2)[C@@]2(C)c3[nH]c4cc(-c5ccco5)ccc4c3CCN2C1=O | -16% | 24µM* | 5% | -24% | -29
COc1cccc(CCNC(=O)c2cnc3sc(N4CCOCC4)nn3c2=O)c1 | . | . | . | 10% | .
CCc1ccc(S(=O)(=O)/N=C2\C=C(NS(=O)(=O)c3ccccc3)C(=O)c3ccccc32)cc1 | -9% | 21µM* | -12% | 25µM* | ?
O=C(/C=C/c1ccccc1Cl)NC1CCS(=O)(=O)C1 (centres undefined) | 8% | 3.8µM* | ? | -2% | -69*
O=C(Nc1ccccc1OCc1cc(=O)n2ccccc2n1)Nc1ccccc1C(F)(F)F | . | . | . | -16% | .
CCN1CCN(Cc2ccc(NC(=O)c3cc(NC(=O)C(=O)c4c[nH]c5ccccc45)cc(OC)c3)cc2C(F)(F)F)CC1 | 0% | -8% | 4% | -32% | -63*!
O=S(=O)(NC1=NCCCCC1)c1ccc2sc(NS(=O)(=O)c3ccc4ccccc4c3)nc2c1 | 0% | 11µM* | 3% | -13% | -28
O=C(Nc1ccc2c(c1)OCO2)c1cc2ncc(Br)cn2n1 | -1% | 12µM* | ? | -19% | ?
SMILES | USP2a inh | PLK1 PBD inh | WRN helicase inh | USP1-UAF1 inh | PI5P4Ka inh
COc1ccc(Cl)cc1NC(=S)N(Cc1ccccc1C)CC1CCC(C(=O)O)CC1 (centres undefined) | 0% | 30µM* | -7% | -3% | 3
CC1CCc2c(sc(NC(=S)NC(=O)c3ccccc3)c2C#N)C1 (centres undefined) | -13% | 24µM* | 5% | -16% | -15
COc1ccc(Nc2c3c(nc4ccc(NC(=O)/C=C/c5cccc(OC)c5OC)cc24)CCCC3)cc1OC | . | . | . | -17% | .
CN(C)c1cc(Cl)c2nonc2c1N | 0% | -18% | -2%[11.6 µM] | 32µM* | -10
O=C1c2ccccc2C(=O)N1N=Cc1ccc2c(c1)OCO2 | . | -2% | 0% | -10% | 2
O=C1C=C(O)c2[nH]c(=O)ccc2C1=O | . | -16% | ? | 25µM* | -57*
CSc1ncc(C(=O)Nc2cc(Cl)ccc2C)c(-c2ccccc2)n1 | . | . | . | -14% | .
S=C(Nc1ccccc1)Nc1nc2ccccc2n1CCOc1ccc(Br)cc1 | 4% | -8% | -19%[57.1 µM] | -19% | 1
O=C1c2ccccc2C(=O)N1N(c1ccccc1)c1ccccc1 | . | 2% | -19% | -10% | -1
Cc1nnc(-c2ccc(Oc3ccc(Cl)cc3)c([N+](=O)[O-])c2)o1 | 3% | 21µM* | -25% | -19% | 2
CCCN1C(=O)C(Cc2nc3ccccc3c(=O)n2CC)c2cc(Br)ccc21 (centres undefined) | . | . | . | -20% | .
COc1ccc(OC)c(NC(=O)N2CCC3(CC2)Oc2ccccc2C(=O)N3Cc2ccccc2F)c1 | . | . | . | 5% | .
Cc1c(C(=O)O)cnc2c([N+](=O)[O-])cnn12 | 4% | 3.4µM* | 79µM* | -11% | -55*
Cc1cccc2c(N=NC(=O)c3ccc(NS(=O)(=O)c4cccs4)cc3)c(O)[nH]c12 | 2% | ? | 20µM* | -22% | -77*
CCOC(=O)c1c(NC(=O)CSc2nnc(Cc3ccccc3)o2)sc(C(C)=O)c1C | 1% | 2% | -7% | -21% | .
CC[N+]1(C)CCC(O)(c2ccc(OC)cc2)C(C(=O)c2ccc(OC)cc2)C1 (centres undefined) | . | 6.7µM* | 10µM* | -11% | -3
Cc1ccc(NC(=O)CSc2ccc(Br)cc2)cc1S(=O)(=O)N1CCOCC1 | -1% | 12µM* | -21% | -7% | -6
O=C(O)c1cc(S(=O)(=O)N2CCOCC2)ccc1N1CCCCC1 | 8% | -12% | 8% | -2% | 7
Cc1nnc(SCC(=O)Nc2sc3c(c2C#N)CCCC3)[nH]c1=O | 4% | 0% | -31% | -6% | -52*
CNC(=O)c1ccc2nc(Cc3ccccc3)oc2c1 | . | . | . | -9% | .
CCOc1cc([N+](=O)[O-])cc(/C=C2/NC(=O)N(Cc3ccccc3F)C2=O)c1O | -1% | -15% | -1%[11.6 µM] | ? | -77*
CON(c1nc(Cl)nc(N(C)C)n1)S(=O)(=O)c1ccc(C)cc1 | 0% | 27µM* | -7% | -15% | -8
CCOc1ccc2nc(N3CCN(C(=O)c4ccc5c(c4)CCCC5)CC3)sc2c1 | . | . | . | -32% | .

High-throughput results deposited in PubChem by National Center for Advancing Translational Sciences (NCATS).
